esBAF inh = SWI/SNF esBAF complex inhibition | mouse ES cells, Bmi1-luciferase knock-in reporter, 24 h; 100% = twice the neutral-well signal | reporter increase, % at 12.5 µM | 2% of 350,000 active | AID 602393; in the data active = activation above about 40%; inconclusive = no clear call, values can overlap the other calls;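 note: 0% = median of the plate's neutral control wells and 100% = double that signal; a rise in the Bmi1 reporter signal indicates esBAF inhibition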
Wnt bcat act = activators of Wnt/beta-catenin signaling; activation, % at 9.35 µM; 1.2% of 300,000 active; Wnt/beta-catenin reporter cell assay, activator, plate reader; in the data active = activation above about 30%, passing the limit was not always enough; inconclusive = no clear call, values can overlap the other calls;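 note: 0% = neutral control wells and 100% = positive control wells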
MITF TRPM1 HTS = MITF TRPM1 promoter activation in melanoma cells; SK-MEL-5 TRPM1-promoter luciferase, 24 h; % of positive control, neutral wells = 0; 0.75% of 300,000 active; AID 588334; activation, % at 12.5 µM;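 active = mean activation of at least 80% with every replicate also reaching 80%; inconclusive = mean reaches 80% but some replicate falls short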;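 note: 0% = neutral control wells and 100% = parthenolide positive control wells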
AHR activator = human AHR activation | AHR-responsive luciferase reporter cells, luminescence | activation, % at 5 µM | 2.5% of 320,000 active | AID 2796; in the data active = activation above about 47%;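 note: 0% = vehicle wells and 100% = reference agonist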
Target sequence (P35869 whole entry, looked up): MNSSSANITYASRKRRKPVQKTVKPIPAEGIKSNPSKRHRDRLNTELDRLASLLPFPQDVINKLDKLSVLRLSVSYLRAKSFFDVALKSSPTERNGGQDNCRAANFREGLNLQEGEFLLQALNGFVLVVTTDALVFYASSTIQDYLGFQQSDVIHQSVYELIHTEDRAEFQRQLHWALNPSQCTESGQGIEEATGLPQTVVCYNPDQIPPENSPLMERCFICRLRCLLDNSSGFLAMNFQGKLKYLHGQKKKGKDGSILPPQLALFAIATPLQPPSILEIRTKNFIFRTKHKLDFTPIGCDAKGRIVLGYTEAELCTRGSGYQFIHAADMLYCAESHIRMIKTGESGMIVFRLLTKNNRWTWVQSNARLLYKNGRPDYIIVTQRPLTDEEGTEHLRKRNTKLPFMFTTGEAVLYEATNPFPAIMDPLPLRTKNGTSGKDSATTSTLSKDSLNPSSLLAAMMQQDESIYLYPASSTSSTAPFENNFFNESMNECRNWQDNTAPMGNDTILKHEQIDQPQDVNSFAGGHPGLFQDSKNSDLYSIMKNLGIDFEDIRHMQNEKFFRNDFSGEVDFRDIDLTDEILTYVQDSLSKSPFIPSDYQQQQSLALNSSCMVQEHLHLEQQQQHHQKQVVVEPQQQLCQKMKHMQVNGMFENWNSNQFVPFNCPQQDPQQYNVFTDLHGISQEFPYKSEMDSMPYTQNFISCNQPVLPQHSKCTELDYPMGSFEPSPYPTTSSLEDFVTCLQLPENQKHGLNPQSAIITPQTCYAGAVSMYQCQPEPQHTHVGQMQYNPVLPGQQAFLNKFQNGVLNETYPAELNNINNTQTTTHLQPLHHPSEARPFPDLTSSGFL
FXN GAA850 act = frataxin GAA850 promoter activation; HEK293 lucGAA850 FXN promoter luciferase reporter, 24 h; percent of 10 µM SAHA response; activation, % at 6 µM; 0.56% of 360,000 active;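 active = activation above the average of all compounds screened plus 3 SD, cutoff fixed separately per campaign, cut at about 7.5% in these data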;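 note: 0% = DMSO wells and 100% = 10 µM SAHA wells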
Numbers without * were called inactive. Compounds with a hit are over-represented: about 4.2% of the library has one in this group of screens.

Results for O=[N+]([O-])c1cccc(-c2cnc3ccccc3n2)c1 ?
esBAF inh: 52*; Wnt bcat act: 0; MITF TRPM1 HTS: 41; AHR activator: 29; FXN GAA850 act: 0

How did CCOC(=O)N1CCN(c2ncnc3c2[nH]c2ccc(OC)cc23)CC1 do in these assays?
esBAF inh: 2; Wnt bcat act: -1; MITF TRPM1 HTS: -8; AHR activator: 23; FXN GAA850 act: -2

How did c1ccc2c(c1)NC(c1ccncc1)n1c-2nc2ccccc21 (configuration not stated) do in these assays?
Wnt bcat act: 56*; MITF TRPM1 HTS: 28; AHR activator: 70*; FXN GAA850 act: 2

Results for CCC(=O)Nc1ccc2c(c1)OC[C@@H](C)N(C(=O)CC1CC1)C[C@@H](C)[C@H](OC)CN(C)C2=O ?
esBAF inh: -5

Results for CO[C@@H]1CN(C)C(=O)c2ccc(NS(C)(=O)=O)cc2OC[C@@H](C)N(Cc2ccccc2)C[C@@H]1C ?
esBAF inh: 4

How did Cc1cnc(NC(=O)c2ccc3ncsc3c2)s1 do in these assays?
Wnt bcat act: 48*; MITF TRPM1 HTS: 47; FXN GAA850 act: 2

How did COc1ccc(OC)c2c1sc(=NC(=O)c1ccco1)n2C do in these assays?
esBAF inh: 8; Wnt bcat act: 1; MITF TRPM1 HTS: -6; AHR activator: 51*; FXN GAA850 act: 5

What do the screens show for `CCOC(=O)c1ccc(S(=O)(=O)NCCNCc2ccccc2)cc1`?
esBAF inh: -4; Wnt bcat act: 39*; MITF TRPM1 HTS: 2; AHR activator: 0; FXN GAA850 act: 2

What do the screens show for `COc1ccc(-c2nn(-c3ccccc3)cc2/C=N/NC(=S)NC(C)C)cc1OC`?
MITF TRPM1 HTS: 11; AHR activator: 55*; FXN GAA850 act: 1

How did Brc1ccc(C2=Nn3c(nnc3-c3n[nH]c4c3CCC4)SC2)cc1 do in these assays?
MITF TRPM1 HTS: -15; AHR activator: 78*; FXN GAA850 act: 0

What do the screens show for `Cc1ccc(CSc2ccc3nnc(-c4cccnc4)n3n2)cc1`?
esBAF inh: -1; MITF TRPM1 HTS: 16; AHR activator: 71*; FXN GAA850 act: -1

What do the screens show for `Cc1ccccc1Nc1c(-c2ccc(N3CCOCC3)cc2)nc2ncccn12`?
esBAF inh: 53*; Wnt bcat act: 8; MITF TRPM1 HTS: 8; AHR activator: -1; FXN GAA850 act: 1

What do the screens show for `O=C(O)c1cccc([N+](=O)[O-])c1C(=O)Nc1ccc2ccccc2c1`?
esBAF inh: 12; Wnt bcat act: 10; MITF TRPM1 HTS: -7; AHR activator: 60*; FXN GAA850 act: 2

Results for Cc1ccsc1C(=O)NCCc1nnc2ccccn12 ?
esBAF inh: 56*; Wnt bcat act: 19; MITF TRPM1 HTS: 38; AHR activator: 4; FXN GAA850 act: 3

Results for O=C(Nc1ccccc1)C1=C[C@@H](c2ccc(C(F)(F)F)cc2)C[C@@H](OCCCCO)O1 ?
esBAF inh: 50*; Wnt bcat act: 12; MITF TRPM1 HTS: 62; AHR activator: 11; FXN GAA850 act: 1

Results for COc1ccc(-c2nncnn2)cc1 ?
AHR activator: 10

What do the screens show for `Cc1noc(C)c1NC(=O)N[C@@H]1C=C[C@H](CC(=O)NCCCN(C)C)O[C@H]1CO`?
esBAF inh: -6

What do the screens show for `O=C(N[C@H]1CC[C@H](CCNC(=O)C2CC2)O[C@H]1CO)c1ccccn1`?
esBAF inh: -1

What do the screens show for `COc1ccc(C2C(C#N)=C(C)NC3=C2C(=O)c2ccccc23)cc1` (configuration not stated)?
esBAF inh: -5; MITF TRPM1 HTS: 3; AHR activator: 3; FXN GAA850 act: -1

What do the screens show for `C[C@H]1CN([C@@H](C)CO)C(=O)c2cc(NC(=O)NC3CCCCC3)ccc2O[C@@H]1CN(C)Cc1ccncc1`?
esBAF inh: -4

What do the screens show for `Cc1ccc(S(=O)(=O)NCC[C@H]2CC[C@H](NC(=O)c3cnccn3)[C@@H](CO)O2)cc1`?
esBAF inh: -1

Results for O=C1/C(=C\c2cccnc2)Sc2ccccc21 ?
Wnt bcat act: -2; MITF TRPM1 HTS: 4; AHR activator: 53*; FXN GAA850 act: 4

Results for CCCc1cc(C(=O)NC2CCCCC2)no1 ?
esBAF inh: 43*; Wnt bcat act: 33*; MITF TRPM1 HTS: 66; AHR activator: 7; FXN GAA850 act: 5

What do the screens show for `COc1ccc(CN(C)C[C@@H]2OCCCC[C@@H](C)Oc3ccc(NS(=O)(=O)c4c(C)noc4C)cc3C(=O)N([C@@H](C)CO)C[C@H]2C)cc1`?
esBAF inh: -5

What do the screens show for `CNC(=O)C[C@H]1CC[C@@H]2[C@H](COC[C@H](O)CN2Cc2ccc(C(F)(F)F)cc2)O1`?
esBAF inh: -8

How did COc1ccc2cc3cc(C(=O)N4CCCC(C)C4)oc3nc2c1 (configuration not stated) do in these assays?
esBAF inh: 16; Wnt bcat act: 32*; MITF TRPM1 HTS: 48; AHR activator: 8; FXN GAA850 act: 5

What do the screens show for `FC(F)(F)c1cccc(-c2cc3nc(NCCOc4ccccc4)ccn3n2)c1`?
esBAF inh: 34; Wnt bcat act: 6; FXN GAA850 act: 0

How did CCN(CC)C(=O)c1cc(-c2ccc3c(c2)OCO3)on1 do in these assays?
esBAF inh: 37; Wnt bcat act: 17; MITF TRPM1 HTS: 103*; AHR activator: 73*; FXN GAA850 act: 5

What do the screens show for `CCCNC(=O)N1C[C@H]2[C@@H](c3ccccc31)[C@H](CO)N2Cc1cc(F)ccc1F`?
esBAF inh: -5

How did CNC[C@H]1Oc2ccc(NS(=O)(=O)c3ccc(OC)cc3)cc2CC(=O)N([C@H](C)CO)C[C@@H]1C do in these assays?
esBAF inh: -4

How did C[C@H](CO)N1C[C@H](C)[C@H](CN(C)C(=O)c2ccccn2)Oc2ncc(-c3ccccc3)cc2C1=O do in these assays?
esBAF inh: -19

Results for O=c1sc2ccccc2n1CCCOc1ccccc1 ?
esBAF inh: 81*; Wnt bcat act: 71*; MITF TRPM1 HTS: 52; AHR activator: 18; FXN GAA850 act: 3

What do the screens show for `COc1ccc(-c2nn(-c3ccccc3)cc2/C=N/Nc2cccc(C(=O)O)c2)cc1`?
esBAF inh: 47*; Wnt bcat act: 3; MITF TRPM1 HTS: 41; FXN GAA850 act: 6

How did Cc1cc(C(=O)Nc2cccc3c2O[C@@H](CN(C)Cc2ccc(Cl)c(Cl)c2)[C@@H](C)CN([C@H](C)CO)C3=O)n(C)n1 do in these assays?
esBAF inh: -4

What do the screens show for `COc1cc(OC)c(C(=O)O/N=C(\N)c2ccccc2)cc1OC`?
esBAF inh: 32; Wnt bcat act: 8; MITF TRPM1 HTS: 29; AHR activator: 78*; FXN GAA850 act: 1

How did CCCCNC(=O)C1CC(c2cccc([N+](=O)[O-])c2)=NO1 (configuration not stated) do in these assays?
esBAF inh: 90*; Wnt bcat act: 38*; MITF TRPM1 HTS: 89*; AHR activator: 12; FXN GAA850 act: 1

Assay outcomes: PubChem, several laboratories
